Records with an inconclusive call do not appear. Activity calls are given as the source filed them. Unless noted, the call rests on the fitted dose curve; in most records, active means well fitted curve in the direction sought with a large enough effect in the repeat runs; inconclusive means weak or mixed curves; inactive means no such curve, though single readings can be large; an effect the other way counts as inactive or inconclusive.

Experiment [1] is described as follows: qHTS assay to identify aromatase inhibitors - cell viability counter screen (AID 743084).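 Further: cells stimulated with testosterone during compound exposure; nearly all actives have a fitted effect of over 55% in size.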
For experiment [2], the target named is Aryl hydrocarbon receptor (Homo sapiens) (UniProt P35869). Put plainly: qHTS assay to identify small molecule that activate the aryl hydrocarbon receptor (AhR) signaling pathway (AID 743085). Further: nearly all actives have a fitted effect of over 15% in size. Further: potency means the concentration at half of the fitted maximal effect.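 On activation: HG2L7.5c1 human HepG2 liver cells with stably integrated DRE-driven firefly reporter; series mostly up to about 70 µM.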 In a few lines: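 Steps: seed HepG2-AhR-luc cells; allow 5 h at 37C; pin-transfer test compound or vehicle; incubate 24 h at 37C; add viability dye (30 min, 37C) and read fluorescence; add luciferase substrate (30 min, RT) and read luminescence.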
(In general: qHTS replaces the single test concentration by a dilution series.)

Experiment [3] in a line: qHTS assay to identify small molecule that activate the aryl hydrocarbon receptor (AhR) signaling pathway - cell viability counter screen (AID 743086).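 Further: HepG2 liver cells carrying the AhR DRE luciferase reporter; series mostly up to about 70 µM; nearly all actives have a fitted effect of over 45% in size.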 The gist of the method:
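HepG2-AhR-luc (HG2L7.5c1) cells, 4000/well, were preincubated 5 h at 37C, exposed to compound in qHTS format for 24 hr at 37C, then given CellTiter-Fluor for 30 min; viability was read as fluorescence in the reporter wells.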

Experiment [4] can be described thus: qHTS assay to identify small molecule antagonists of the peroxisome proliferator-activated receptor gamma (PPARg) signaling pathway - cell viability counter screen (AID 743194). Further: nearly all actives have a fitted effect of over 55% in size. The gist of the method:
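PPARg-UAS-bla HEK293H cells were plated, rested 5 h at 37 C, then treated with compounds plus rosiglitazone (50 nM final) for 17 h at 37 C; viability was then read by CellTiter-Glo luminescence after 30 min at room temperature.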

Experiment [5] can be described thus: qHTS assay for small molecule agonists of the antioxidant response element (ARE) signaling pathway (AID 743202; active means well fitted activation curve with a large enough effect in the signal ratio in the repeat runs, not every such curve was filed as active; the % refers to the signal ratio). The gist of the method: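 Read-out: LiveBLAzer B/G FRET substrate fluorescence after 2 h at room temperature, following 16 h compound treatment at 37 C of HepG2 cells carrying an ARE-driven beta-lactamase reporter.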
Experiment [6] can be described thus: qHTS assay for small molecule agonists of the antioxidant response element (ARE) signaling pathway - cell viability counter screen (AID 743203; calls by dose curve; further: nearly all actives have a fitted effect of over 55% in size). In a few lines: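 Seeded at 2,000 cells/well, ARE-bla HepG2 cells were incubated 5 hrs before compound addition. After 16 hrs of treatment at 37C with 5% CO2, CellTiter-Glo reagent was added and luminescence read 30 min later.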

Experiment [7] is described as follows: qHTS assay for small molecule activators of the heat shock response signaling pathway - cell viability counter screen (AID 743209). Further: nearly all actives have a fitted effect of over 50% in size. Further: potency means the concentration at half of the fitted maximal effect. The gist of the method:
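First, HSE-bla HeLa cells were seeded at 1500 cells/well and kept overnight at 37 C. Next, compounds were pinned in and incubated 5 h. After the FRET substrate step, CellTiter-Glo was added and luminescence read 30 min later.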

Experiment [8] can be described thus: qHTS assay for small molecule activators of the heat shock response signaling pathway (AID 743210; active means well fitted activation curve with a large enough effect in the signal ratio in the repeat runs, with a control signal flat, not every such curve was filed as active; the % refers to the signal ratio; further: series mostly up to about 63 µM). In a few lines:
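HSE-bla HeLa cells (beta-lactamase reporter under heat shock response elements) were exposed to compounds for 5 h at 37 C, then loaded with LiveBLAzer B/G FRET substrate for 2.5 h at room temperature before fluorescence reading.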

The target of experiment [9] is Peroxisome proliferator-activated receptor gamma (Homo sapiens) (UniProt P37231). Put plainly: qHTS assay to identify small molecule antagonists of the peroxisome proliferator-activated receptor gamma (PPARg) signaling pathway (AID 743191; calls by dose curve; further: series mostly up to about 63 µM; nearly all actives have a fitted effect of over 30% in size). The gist of the method:
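GeneBLAzer PPARg UAS-bla HEK293H cells carrying a UAS-driven beta-lactamase reporter were plated at 3000 cells/well, preincubated 5 h at 37C, then given compound for 17 h at 37C; LiveBLAzer B/G FRET substrate was read after 1 h at room temperature.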

For experiment [10] the target is unchanged. Put plainly: qHTS assay to identify small molecule agonists of the peroxisome proliferator-activated receptor gamma (PPARg) signaling pathway (AID 743094; active means well fitted activation curve with a large enough effect in the signal ratio in the repeat runs, not every such curve was filed as active; the % refers to the signal ratio). The gist of the method:
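Quantitative HTS agonist mode: stable HEK293H line with UAS-beta-lactamase reporter under PPARg control, 17 h compound exposure at 37C, fluorescence after 1 h FRET substrate loading at room temperature.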

Sequence of Peroxisome proliferator-activated receptor gamma (Homo sapiens) (P37231 whole entry, looked up): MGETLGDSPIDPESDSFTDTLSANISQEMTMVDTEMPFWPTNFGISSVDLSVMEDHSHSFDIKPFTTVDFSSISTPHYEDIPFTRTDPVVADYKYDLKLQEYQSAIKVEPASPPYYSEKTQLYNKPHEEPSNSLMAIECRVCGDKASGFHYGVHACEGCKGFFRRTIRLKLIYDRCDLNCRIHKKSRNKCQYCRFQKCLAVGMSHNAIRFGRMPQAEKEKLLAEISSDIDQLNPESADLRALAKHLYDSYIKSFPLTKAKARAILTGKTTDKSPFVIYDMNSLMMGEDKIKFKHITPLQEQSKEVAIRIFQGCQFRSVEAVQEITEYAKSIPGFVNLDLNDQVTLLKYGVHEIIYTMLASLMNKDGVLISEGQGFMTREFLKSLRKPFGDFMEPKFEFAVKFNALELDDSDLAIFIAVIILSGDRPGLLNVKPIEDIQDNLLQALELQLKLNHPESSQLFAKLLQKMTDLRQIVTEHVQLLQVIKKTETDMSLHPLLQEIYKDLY
Sequence of Aryl hydrocarbon receptor (Homo sapiens) (P35869 whole entry, looked up): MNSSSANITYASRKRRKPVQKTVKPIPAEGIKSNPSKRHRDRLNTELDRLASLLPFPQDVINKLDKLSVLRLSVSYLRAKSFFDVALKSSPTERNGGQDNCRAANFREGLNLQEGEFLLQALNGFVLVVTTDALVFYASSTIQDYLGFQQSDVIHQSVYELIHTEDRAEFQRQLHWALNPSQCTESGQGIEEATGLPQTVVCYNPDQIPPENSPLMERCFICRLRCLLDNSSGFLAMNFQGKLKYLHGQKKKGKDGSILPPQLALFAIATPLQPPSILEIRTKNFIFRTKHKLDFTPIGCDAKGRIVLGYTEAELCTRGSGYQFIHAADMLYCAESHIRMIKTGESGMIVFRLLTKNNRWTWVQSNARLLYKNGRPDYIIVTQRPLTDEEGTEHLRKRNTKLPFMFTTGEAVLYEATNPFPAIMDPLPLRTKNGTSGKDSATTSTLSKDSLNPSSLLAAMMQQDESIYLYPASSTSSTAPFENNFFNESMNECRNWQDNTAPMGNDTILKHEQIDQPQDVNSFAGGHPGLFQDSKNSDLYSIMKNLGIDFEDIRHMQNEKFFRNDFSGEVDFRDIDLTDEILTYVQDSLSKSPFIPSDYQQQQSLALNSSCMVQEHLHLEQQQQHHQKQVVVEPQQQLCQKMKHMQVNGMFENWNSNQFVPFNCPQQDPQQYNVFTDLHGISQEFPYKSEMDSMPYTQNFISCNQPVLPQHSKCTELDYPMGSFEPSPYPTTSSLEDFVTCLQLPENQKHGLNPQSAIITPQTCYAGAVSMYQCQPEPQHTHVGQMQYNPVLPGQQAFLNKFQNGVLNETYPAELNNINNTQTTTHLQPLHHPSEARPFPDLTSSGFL

On to `CC(=O)C(C)=O`, for which the Potency result in [1], in experiment [2], in [3], in [4], in experiment [5] and in [6] was “inactive” each time. Besides, the Potency result in [7] and in experiment [8] was “inactive” in each case.
Regarding `CC(C)(C)C(O)/C=C/c1ccc2c(c1)OCO2` (stereo not drawn), the Potency entry in experiment [1], in experiment [3], in experiment [9], in experiment [4], in experiment [6] and in experiment [7] was “inactive” each time. Besides, in experiment [8], the Potency result is “inactive”. The Potency in experiment [2] is 11.9 µM (active).
As to `CC[C@H]1OC(=O)[C@H](C)[C@@H](O[C@H]2C[C@@](C)(OC)[C@@H](O)[C@H](C)O2)[C@H](C)[C@@H](O[C@@H]2O[C@H](C)C[C@H](N(C)C)[C@H]2O)[C@](C)(O)C[C@@H](C)C(=O)[C@H](C)[C@@H](O)[C@]1(C)O`, the Potency result in experiment [1], in experiment [2], in experiment [3], in [4], in experiment [5] and in [8] was “inactive” in each case.
With `CC(C)Cc1ccc(CC(=O)O)cc1`, the Potency entry in experiment [1], in experiment [2], in experiment [3], in experiment [4], in [5] and in [6] was “inactive” throughout.
As for `CCSC(=O)N(CC)CC`, the Potency result in experiment [1], in experiment [2], in [3], in [4], in [6] and in experiment [7] was “inactive” in each case. Moreover, in [8], the Potency result was “inactive”. The compound was classed as inactive in experiment [10].
As for `CC(C)(O)CCc1ccccc1`, the Potency result in experiment [1], in [3], in experiment [9], in experiment [4], in [5] and in experiment [6] was “inactive” throughout. Moreover, the Potency entry in experiment [7] and in experiment [8] was “inactive” in each case. For the same compound, the result in experiment [10] was inactive.
On to `CCCCCCCCCCCSCC(=O)O`, for which the Potency result in experiment [1], in experiment [2], in [3] and in [4] was “inactive” each time. Further, the Potency in experiment [7] is 49 µM (active).
Regarding `Cc1cccc(C)c1NC(=O)c1cc(S(N)(=O)=O)c(Cl)cc1O`, the Potency entry in experiment [1], in [3], in experiment [9], in [4], in [5] and in experiment [6] was “inactive” each time. Besides, the Potency result in experiment [7] and in experiment [8] was “inactive” each time. For the same compound, the outcome in experiment [10] was inactive.
In the case of `C1=CCC2CC=CC2C1` (stereo not drawn), the Potency entry in experiment [1], in experiment [3], in experiment [9], in experiment [4], in [7] and in experiment [8] was “inactive” in each case. Also, in experiment [10], the outcome was inactive.
As for `CC[C@H]1OC(=O)[C@H](C)[C@@H](O[C@H]2C[C@@](C)(OC)[C@@H](O)[C@H](C)O2)[C@H](C)[C@@H](O[C@@H]2O[C@H](C)C[C@H](N(C)C)[C@H]2O)[C@](C)(O)C[C@@H](C)CN(C)[C@H](C)[C@@H](O)[C@]1(C)O`, the Potency entry in experiment [1], in [2], in experiment [3], in experiment [4], in [6] and in experiment [7] was “inactive” throughout. Moreover, in [8], the Potency result is “inactive”.

Values taken from PubChem BioAssay (Tox21).
